Rows were chosen to be rich in hits. Some 1.8% of all compounds tested hit in one or more screens of this group.
GLP-1R agonist = GLP-1 receptor (human) agonism | Potency, µM (series often up to 45.6 µM), for inactives: at the highest dose activation, usual class: activators | P43220 | 380,000 compounds, 0.007% hits | HEK293 GLP-1R CRE-luciferase, luminescence, 4-6 h; cells express a hypersensitive GLP-1R form; note: potency is the fitted concentration of half-maximal effect; % of control where 0% means no effect
TSHR antagonist = antagonists of human thyroid stimulating hormone receptor. TSHR-expressing cells, TSH-stimulated cAMP HTRF, 2 h; hits give low values. P16473. activity change, negative = inhibition, % at 11.5 µM. 330,000 compounds, 0.2% hits;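 active = activity change below a set negative limit, meaning inhibition stronger than a set level, cut at about -70% in these data; inconclusive = activity change between two set negative limits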; note: % is set by controls: 0 for no effect and ±100 for the full control effect
Target sequence (P16473 whole entry, looked up): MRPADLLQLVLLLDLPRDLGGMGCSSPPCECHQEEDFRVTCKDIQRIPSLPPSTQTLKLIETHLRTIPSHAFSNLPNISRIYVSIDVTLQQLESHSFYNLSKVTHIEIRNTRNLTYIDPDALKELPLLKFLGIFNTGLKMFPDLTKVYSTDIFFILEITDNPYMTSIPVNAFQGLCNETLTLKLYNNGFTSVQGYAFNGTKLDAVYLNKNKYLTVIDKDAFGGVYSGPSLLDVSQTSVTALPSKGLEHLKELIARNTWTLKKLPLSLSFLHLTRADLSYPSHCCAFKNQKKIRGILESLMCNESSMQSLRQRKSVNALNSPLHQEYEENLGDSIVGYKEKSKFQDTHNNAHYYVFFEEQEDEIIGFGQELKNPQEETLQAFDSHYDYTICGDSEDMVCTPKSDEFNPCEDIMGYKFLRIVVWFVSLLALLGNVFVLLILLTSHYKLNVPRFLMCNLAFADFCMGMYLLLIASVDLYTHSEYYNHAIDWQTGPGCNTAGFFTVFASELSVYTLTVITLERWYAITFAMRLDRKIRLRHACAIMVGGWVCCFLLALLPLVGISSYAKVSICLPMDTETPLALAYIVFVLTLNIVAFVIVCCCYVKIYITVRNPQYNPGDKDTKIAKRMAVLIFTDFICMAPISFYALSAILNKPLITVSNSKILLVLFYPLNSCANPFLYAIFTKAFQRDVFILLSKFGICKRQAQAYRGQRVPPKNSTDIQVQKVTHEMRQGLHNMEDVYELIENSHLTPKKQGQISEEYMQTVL
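Antagonism was scored as loss of TSH-driven cAMP in TSHR cells, stimulated with 4nM TSH (EC80) for 2 hours at 37 deg C and detected by homogeneous HTRF competition immunoassay.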
PTHR1 ag = activates the human parathyroid hormone receptor PTHR1; Q03431; HEK293 GP2 PTHR1 cells, GloSensor cAMP luminescence, 1 h; Potency, µM (titrated, usually from 115 µM), for the others: at the top dose activation, actives largely listed as activators; 410,000 compounds, 0.075% hits; note: potency is the fitted concentration of half-maximal effect; nearly all actives have a fitted effect of over 55% in size
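HEK-293-derived GP2 cells expressing PTHR1 and a GloSensor cAMP reporter, 3,000/well, plated overnight, given luciferin plus IBMX (each 0.5 mM as added) for 1 h at 37 °C, then compound for 1 h at 37 °C. Luminescence was read after 15 min at room temperature.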
GLP1R inv ag = acts as inverse agonist at human GLP-1 receptor. HEK293 GLP-1R CRE-luciferase, luminescence, 24 h; GLP-1R form is constitutively active. Potency, µM (highest dose often 38.3 µM), for the others: at the top dose activity change, negative = inhibition, usual class: inhibitors. 410,000 compounds, 1.6% hits. AID 624417; note: potency is the fitted concentration of half-maximal effect; % is set by controls: 0 for no effect and ±100 for the full control effect; nearly all actives have a fitted effect of over 55% in size
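Readout was luciferase luminescence, measured 12 min after detection reagent at room temperature. Beforehand, GLP-1R reporter HEK293 cells had sat 12 h, then received compounds for 24 hr at 37 deg C.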
GLP1R cytotox = cytotoxicity counter-screen for GLP-1 receptor inverse agonists; HEK293 cAMP-luciferase reporter cells, luminescence, 24 h; Potency, µM (doses to about 38.3 µM), without a hit: top-dose activity change, negative = inhibition, usual class: inhibitors; 410,000 compounds, 0.13% hits; AID 624418;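 note: loss of luciferase light is scored as toxicity; potency is the fitted concentration of half-maximal effect; % is set by controls: 0 for no effect and ±100 for the full control effect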
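To flag toxic compounds, the library was rerun on cells for 24 hr at 37 deg C and 5% CO2. Viability-linked luminescence was captured 12 min after adding luciferase detection reagent.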
* hit, by the source's call; i = inactive; ? = inconclusive; . = no result given; [ ] = dose if it differs, or a comment. Unless noted, calls come from the whole dose curve; as a rule, active = well fitted curve in the direction sought with a large enough effect; inconclusive = small, poorly fitted or top-dose-only effect, or another doubt; inactive = no such curve, though single readings can be large; an effect the other way counts as inactive or inconclusive.

SMILES	GLP-1R agonist	TSHR antagonist	PTHR1 ag	GLP1R inv ag	GLP1R cytotox
Cc1ccc(-c2nc(NCCN3CCOCC3)c3ccccc3n2)cc1	9%	11	i	0%	-8%
COCCNC(=S)N1CCN(c2nc(-c3ccccc3)cs2)CC1	-3%	-7	-75%	-17%	-4%
CC(=O)c1ccc(N2C(=O)N(Cc3cccc(C(F)(F)F)c3)c3ccccc3S2(=O)=O)cc1	-11%	.	i	10µM*	-10%
O=C(c1ccco1)N1CCN(C(=O)N2c3ccccc3Sc3ccccc32)CC1	23%	6	i	?	3.2µM*
Cc1ccc(C(C)C)c(OCC(=O)Nc2ccc3c(c2)nc(CCN2CCCCC2)n3C)c1	17%	-16	-4%	8.9µM*	-16%
COc1ccc(-c2csc3ncnc(Oc4cccc5ccc(C)nc45)c23)cc1	-2%	-37	-16%	10µM*	-5%
CCOC(=O)c1cc(S(=O)(=O)Nc2cc(F)ccc2C)[nH]n1	-2%	.	i	12%	2%
CCc1cccc(CC)c1NC(=S)NCCc1c(C)[nH]c2ccccc12	3%	-1	-14%	10µM*	?
CCCNS(=O)(=O)c1ccc(CCC(=O)Nc2cc(Cl)ccc2Oc2ccccc2)cc1	-5%	-12	-51%[57.5 µM]	?	-12%
CCN(CC)C(=O)c1sc2c(c1C)c(=O)n(-c1ccc(Cl)c(Cl)c1)c(=O)n2CC(=O)Nc1cccc(OC)c1	.	.	20%	1%	-13%
CSc1ccc(CN(C)CC(=O)Nc2ccccc2Br)cc1	19%	0	-20%	?	-2%
O=C(O)CSCC(=O)NC1CCSC1=O (centres undefined)	-1%	.	.	.	.
COC(=O)c1cc(=O)n(Cc2ccco2)c(=Nc2ccc(F)c(Cl)c2)s1	-12%	-23	-36%	2.8µM*	-15%
COc1ccc(S[C@@H](CCN2CC[C@H](NC(=O)OCc3ccccc3)CCC2=O)c2ccccc2)cc1	-3%	-3	-53%	3.2µM*	-3%
Cc1cc(C)c(OCCCNCc2ccccc2)c(Br)c1	-3%	-2	8%	?	?
COc1ccc(N2CCN(C(=O)Nc3cn(CC(C)C)c(=O)c4ccccc34)CC2)cc1	3%	.	i	5%	-2%
Cc1cc(F)ccc1NC(=O)CCSc1nc(-c2ccco2)cc(C(F)(F)F)n1	.	.	i	-15%	-21%
CC1(c2ccccc2)CC(C)(C)N2C(=O)C3(C(C#N)=C(N)Oc4cc(O)ccc43)c3cccc1c32 (centres undefined)	-13%	32	-30%	5.6µM*	?
COc1ccc(NC(=O)c2c(NCc3ccc(C)o3)sc3c2CCC(C)C3)cc1 (centres undefined)	.	.	i	?	-11%
CCOc1ccc(OCCCC(=O)N(C)CC(=O)Nc2ccccc2Br)cc1	0%	15	-38%	-24%	-2%
Cc1ccc2ccc(C(Nc3ccccc3)c3ccc(C(C)C)cc3)c(O)c2n1 (centres undefined)	.	.	-49%	3.5µM*	-6%
CCOC(=O)c1ccccc1NS(=O)(=O)c1c(-c2ccc(C)cc2)csc1C(=O)OC	.	.	-32%	?	17%
NC(=O)C1CCN(c2nc(-c3ccc(Cl)cc3)cs2)CC1	.	-4	.	.	.
C=CCN(C(=O)c1cccc(S(=O)(=O)N2CCN(C)CC2)c1)c1nc(-c2ccccc2)cs1	3%	-6	-29%	11µM*	-3%
COc1ccc(-c2cn3c(n2)sc2cc(C(=O)NC4CCCc5ccccc54)ccc23)cc1 (centres undefined)	.	.	i	15%	-8%
SMILES	GLP-1R agonist	TSHR antagonist	PTHR1 ag	GLP1R inv ag	GLP1R cytotox
CN(C)S(=O)(=O)c1cccc(N=C2SCCN2Cc2ccccc2)c1	19%	-12	-30%	11µM*	15%
Cc1ccc(NS(=O)(=O)c2cc(NC(=O)c3ccc4c(c3)NC(=O)CS4)ccc2Cl)c(C)c1	-3%	?	-90%	2.5µM*	?
CC[C@@]12C(=O)N(c3cccc(Br)c3)C(=O)N1[C@H](c1ccc(F)cc1)[C@@H]1C(=O)N(C3CCCCC3)C(=O)[C@@H]12	-3%	-13	-11%	8.9µM*	-31%
S=c1nc2ccccc2c2nc(-c3ccccc3Cl)[nH]n12	-5%	13	-10%	?	-48%
CC(=O)CSc1nnc2c3ccccc3nc(C(C)(C)C)n12	12%	-26	-18%	9%	-1%
COc1ccccc1C(C[N+](=O)[O-])c1c[nH]c2ccccc12 (centres undefined)	5%	8	i	10µM*	-23%
CC(=O)Oc1ccc2c(C)c(CC(=O)N3CCN(C(=O)C4COc5ccccc5O4)CC3)c(=O)oc2c1C (centres undefined)	5%	2	-19%	-14%	i
CC1(c2ccc3ccccc3c2)NC(=O)N(CC(=O)N2CCN(c3ccccc3O)CC2)C1=O (centres undefined)	1%	-17	-29%	11µM*	1%
O=C(CC1Sc2ccccc2NC1=O)NNc1cccc(Cl)c1Cl (centres undefined)	2%	.	-30%	2µM*	-9%
CN(Cc1ccccc1)CC(O)COc1ccc(CNCc2ccc(Cl)s2)cc1 (centres undefined)	26%	8	i	4.5µM*	-33%
Cc1ccccc1Cn1nc(C)c(NC(=O)c2noc3c2CC(C(C)(C)C)CC3)c1C (centres undefined)	7%	-6	-18%[57.5 µM]	10µM*	-38%
O=C1c2ccccc2C2=Nc3ccccc3SC(c3ccc(Cl)cc3)C12 (centres undefined)	1%	9	-6%	13µM*	?
O=C(Nc1ccc(Cl)c(S(=O)(=O)N2CCOCC2)c1)c1ccc(OCC2CCCO2)cc1 (centres undefined)	-9%	-87*	-39%	?	?
O=C(Nc1ccccc1)Nc1ccc(-n2ccc(C(F)(F)F)n2)cc1	10%	-3	-2%	7.1µM*	-22%
Cn1c2ccccc2c2cc(/C=N/NC(=O)c3ccc(N)cc3)ccc21	22%	-7	-11%	-28%	-26%
Cc1ccc(Cl)cc1N1CCN(C(=O)C2CCN(c3nnc(-n4cccc4)s3)CC2)CC1	-1%	-11	-91%	3.5µM*	-6%
c1ccc(-c2cc3nc(NCC4CC4)nc(NCC4CCCCC4)c3s2)cc1	-5%	.	-74%	2µM*	?
COC(=O)N/N=C/c1cn(Cc2ccc(F)cc2)c2ccccc12	13%	-11	i	7.9µM*	-5%
O=C(Cn1cc(S(=O)(=O)Cc2ccccc2Cl)c2ccccc21)Nc1ccc(F)cc1F	.	.	-13%	?	-3%
CCn1c(CN2CCCCC2)nc2cc(NC(=O)COc3cc(C)ccc3C(C)C)ccc21	.	.	-1%	?	5%

Assay outcomes: PubChem BioAssay, National Center for Advancing Translational Sciences (NCATS)
